Measurements from ChEMBL document CHEMBL3988442, “University of Dundee, Small-Polar-MMV Screening Library” (2021).
Out of some 48,000 compounds screened, about 13,000 (27%) showed an effect of 50% or more. Some of the results follow.

system: Wolbachia pipientis; test: Anti-Wolbachia Cell-Based Screen; assay type: functional; parameters: scale not given: in the data most compounds retested in dose-response had high values; settings: 5 µM

| Structure (SMILES) | Percent Effect [%] |
| --- | --- |
| Cc1ccc(CNC2(Cc3cc(-c4ccccn4)on3)COC2)o1 | -9.349 |
| CCOCC(=O)Nc1ncc(I)cc1C | -8.606 |
| Cc1nnc(NC(=O)NC(C)Cn2cccn2)s1 (stereo unspecified) | 98.41 |
| CCn1ncc2c1C(COC)CN(Cc1ccsc1)C2 (stereo unspecified) | -10.45 |
| CCOC(C)c1noc(CN2CCN(c3ccncc3)CC2)n1 (stereo unspecified) | -6.635 |
| O=C(c1ccc(F)cc1Cl)N1CCn2c(nnc2C(F)(F)F)C1 | -1.794 |
| CN(CC(=O)N1CCN(c2ccccc2F)CC1)c1cnccn1 | 4.093 |
| O=C(Nc1cccnc1-n1cncn1)N(C1CCCC1)C1CC1 | -11.98 |
| CCCc1n[nH]c(C2CN(C(=O)CCn3ccccc3=O)CCO2)n1 (stereo unspecified) | 104.2 |
| Cc1cccc(N2CCN(CCC(=O)NCc3cnc(C)cn3)CC2)c1 | -29.47 |
| Cc1cnn(CCNCC(=O)NCC2(c3ccccc3)CCC2)c1 | 6.79 |
| CCN(Cc1noc(CC(C)C)n1)Cc1ccccc1Cl | 16.12 |
| COc1cc(N2CCN(Cc3ccc(C)o3)C(CCO)C2)nc(N)n1 (stereo unspecified) | -10.52 |
| Cn1nc(CNC(=O)c2cccc(C(F)(F)F)c2)c2c1CCOC2 | 111.4 |
| O=C(C1CCOc2ccccc2C1)N1Cc2cnn(CCO)c2C1 (stereo unspecified) | -2.46 |
| CN(Cc1ccncc1)C1CC2(CCN(C(=O)c3ccnnc3)CC2)C1 | 2.338 |
| Cc1nccc(N2CCN(C3CCOCC3)CC(C(=O)N(C)C)C2)n1 (stereo unspecified) | 164.8 |
| CC(c1cccc(-c2cn(Cc3ccoc3)nn2)c1)N(C)C (stereo unspecified) | -9.392 |
| O=C(CCc1ccsc1)NCC1CCN(Cc2cccs2)CC1 | -16.57 |
| Cc1ccccc1C(C(=O)NCc1nc(-c2ncccn2)no1)N(C)C (stereo unspecified) | -2.983 |
| CCCn1[nH]cc/c1=N\C(=O)CN1CCc2c(nc(C(C)C)n2C)C1 | -3.864 |
| CC(C)(O)CCc1cccc(C(=O)NCc2nccs2)c1 | 1.829 |

| Structure (SMILES) | Percent Effect [%] |
| --- | --- |
| CC(NC(=O)c1ccoc1)c1ccc2c(c1)CCC(=O)N2 (stereo unspecified) | 97.13 |
| Cc1cnc(N2CCc3cc(C(=O)O)c(N(C)C)nc3CC2)nc1.O=C(O)C(F)(F)F | 100.3 |
| CC(=O)N[C@@H]1CN(C(=O)c2cc3sccc3[nH]2)C[C@H]1c1ccc(C)o1 | 26.08 |
| CCN1CCCC1CN(CCN(C)C)S(=O)(=O)c1ccccc1C#N (stereo unspecified) | -13.86 |
| CC(C)N(C)CC(=O)NC1CCc2nccn2C1 (stereo unspecified) | 10.39 |
| Cc1cccc2c(CCNC(=O)NCC[S+](C)[O-])c[nH]c12 (stereo unspecified) | -10.94 |
| O=C(CCCn1cncn1)N1CCCCC1c1nccs1 (stereo unspecified) | -0.08053 |
| CCc1cnc(NCc2ccccc2Cn2cccn2)nc1 | 6.664 |
| Cc1ncsc1C(=O)N1CCCCC1c1cc2nc(C)c(C)c(O)n2n1 (stereo unspecified) | 146.5 |
| CCOCC1c2c(ncn2C)CCN1C(=O)c1cscn1 (stereo unspecified) | 99.42 |
| CC1CCN(CC2CCN(C(=O)c3c[nH]c4ncccc34)CC2)CC1 | -10.12 |
| CN1CCN(c2ccc(NCc3ccsc3)cn2)CC1 | -12.65 |
| CNC(=O)N1CCC2(CC1)C(=O)N(C)c1c(F)cccc12 | 16.38 |
| CCc1ccc(C(=O)N(CC(F)(F)F)C2CCCOC2)o1 (stereo unspecified) | 5.996 |
| NCCO[C@H]1C[C@@H](O)C12CCN(C(=O)CCOc1ccccc1)CC2 | -12.3 |
| CN(C)Cc1cnc(C2CCN(C(=O)c3cccc(Cl)c3)C2)[nH]1 (stereo unspecified) | 128.9 |
| CN(C)C(=O)N1CC2(CCN(CC3CC3)CC2)c2cc(F)ccc21.O=C(O)C(F)(F)F | -28.12 |
| Cc1nccn1CCC1CCN(C2CCC3(CCNCC3)CC2)CC1 | 84.73 |
| COCC(=O)NCC1Cn2nnc(-c3ccncc3)c2CO1.O=C(O)C(F)(F)F (stereo unspecified) | -3.08 |
| Cc1ncc2c(n1)CN(CCOc1ccc3c(c1)CCC(=O)N3)CC2 | 3.437 |
| Cc1cccc(-c2nc(CNC3CCc4ncnn4C3)no2)c1 (stereo unspecified) | 121.2 |
| Cc1ccc(C(=O)NCCCN2CCOCC2)c(Cl)c1 | -7.154 |

| Structure (SMILES) | Percent Effect [%] |
| --- | --- |
| Cc1cc(N2CCC(Cc3ccncc3)C2)ncn1 (stereo unspecified) | 95.84 |
| O=C(Cc1cc(F)cc(Cl)c1)N[C@@H]1CCNC[C@H]1O | -5.906 |
| CNC(=O)[C@@H]1C[C@H]2CN(C(=O)c3ccco3)C[C@H]2N1C.O=C(O)C(F)(F)F | -16.64 |
| COc1ccc(C#N)cc1CSCCN1CCOCC1 | -1.196 |
| CC(=O)NC1CCCN(C(=O)c2ccc(Br)cc2O)C1 (stereo unspecified) | -3.443 |
| CN(C)[C@@H]1CCN(c2ncc(F)cn2)[C@H]1Cc1ccccc1.O=C(O)C(F)(F)F.O=C(O)C(F)(F)F | 3.414 |
| Cn1ncc2c(N3CCN(CCO)CC3)nc(C3CCCC3)nc21 | 1.132 |
| CC1CCC(NS(=O)(=O)CC(=O)Nc2ccccc2N2CCCC2)CC1 (stereo unspecified) | 3.293 |
| COc1cc(Cl)ccc1C(=O)NCC(=O)Nc1nccs1 | -9.549 |
| COCCN(Cc1ccco1)Cc1nc(-c2ccccc2C)no1 | -8.039 |
| COc1ccc(CC(=O)N(C)c2cccnc2N(C)C)c(Cl)c1 | 3.868 |
| CCN(CC)S(=O)(=O)N1CCCC1C(=O)N1CCSCC1 (stereo unspecified) | 22.8 |
| Cc1noc(C)c1C(=O)N(C)Cc1nc(-c2ccccn2)no1 | -7.046 |
| CC(C)OC(=O)c1ccc(Cl)c(NC(=O)NCCN2CCOCC2)c1 | -2.134 |
| Cc1nc(-c2ccccc2C)n(CC(=O)NC2CCCC2)n1 | 83.22 |
| Cc1ccc(F)cc1S(=O)(=O)Nc1cnc(N2CCCC2)nc1 | 3.743 |
| CC(C)(CNCc1ccc(OCc2cscn2)cc1)C(N)=O.Cl | 0.3922 |
| CCn1cnnc1C1CCN(C(=O)c2cccc3c2ccn3C)CC1 | 4.279 |
| Cl.NC(C(=O)N1CCSc2ccccc2C1)c1ccccc1 (stereo unspecified) | 93.09 |
| COc1ccc(N2CCC(C(=O)/N=c3/[nH]ccs3)CC2)nn1 | 7.434 |
| Cc1cc(C)nc(NC(C)Cc2cnccn2)n1 (stereo unspecified) | -26.5 |
| CC(=O)NCCCC(=O)N1CCC(Sc2cccc(C)c2)CC1 | 104.7 |
